Reference: PubChem BioAssay AID463173 (ICCB-Longwood Screening Facility, Harvard Medical School, 2010)
The whole screen tested about 52,000 compounds, of which about 1,700 (3.3%) were called active. This excerpt belongs to a sample that is enriched for actives. A number with no mark means an inactive call. No stated cut-off is given here; in the data, active means survival mostly below about 52% (no sharp cut-off); inactive means mostly above about 56%.

System: Wild type
Assay: growth inhibition of S. aureus wild type versus tarO mutant, primary screen, teichoic acid synthesis inhibitors, RN4220, OD600 (AID 463173)
Settings: S. aureus RN4220 wild type/DeltatarO growth, OD600, 18 h, active compounds read low, screened at 18.75 µg/mL (by protocol)

Row | Compound | survival
1 | Cc1ccc(C(=O)Nc2nnc(SCc3cc(=O)c4c(C)ccc(C)c4[nH]3)s2)cc1 | 93%
2 | Cc1ccc(-n2ncc(C(=O)NCc3cccs3)c2C2CCN(C(=O)OC(C)(C)C)CC2)cc1C | 90%
3 | O=S(=O)(NCCc1csc2nc(-c3ccccc3)nn12)c1cccs1 | 81%
4 | CC(=O)c1cc2c(cc1N/C(=N/S(=O)(=O)c1ccc(Br)cc1)c1ccccc1)OCO2 | 69%
5 | CCc1nn2c(-c3ccccc3OC)ccnc2c1-c1ccc(F)cc1 | -11% (active)
6 | Cc1ccccc1CCNC(=O)c1cc2cc(S(=O)(=O)N3CCCCC3)ccc2n1C | -3% (active)
7 | CC(=O)N1CCCc2cc(S(=O)(=O)N(C)CC(=O)Nc3cccc(Cl)c3C)ccc21 | 68%
8 | CC1(C)N=C2C(=[N+]1[O-])CCC/C2=N/O | 110%
9 | COc1cc(NS(=O)(=O)c2ccc3[nH]c4c(c3c2)CCCCCC4)cc(OC)c1 | 57%
10 | COc1nc(-c2ccccc2)ccc1-c1noc(C(C)C)n1 | 88%
11 | Cc1ccc(-c2ccc(=O)n(CC(=O)NCCc3ccc(Cl)cc3)n2)cc1 | 73%
12 | Cc1ccc(CCNC(=O)c2sc3ncccc3c2-n2c(C)ccc2C)cc1 | 75%
13 | COc1ccc(CCNC(=O)CN2C(=O)COc3ccc(C)cc32)cc1OC | 71%
14 | CC(C)C(=O)Nc1cccc(-c2nc3ccccc3o2)c1 | 103%
15 | Cn1cnc2c(=O)oc3ccc(S(=O)(=O)N4CCN(c5cccc(C(F)(F)F)c5)CC4)cc3c21 | 120%
16 | CCCCOc1ccc(C2=NC(c3ccncc3)=Nc3ccc(OCC)cc3N2)cc1 | 90%
17 | CCNc1nc(NCC)nc(N(n2cnnc2)S(=O)(=O)c2ccc(C)cc2)n1 | 45%
18 | Cc1cc(C)c2c(-n3cccc3)c(C(=O)NCCc3ccc(Cl)cc3)sc2n1 | 118%
19 | O=C(Nc1ccccc1C(=O)OCc1cc(=O)n2c3c(sc2n1)CCCC3)c1ccccc1 | 94%
20 | CCCCOC(=O)CSc1nnc(-c2ccc(C)cc2)o1 | 8% (active)
21 | Cc1ccc(Cl)cc1N1CCN(C(=O)c2cn(C3CCCCC3)c(=O)c3c2c2ccccc2n3C)CC1 | 76%
22 | Cn1nnc2c(NCc3ccc(Cl)cc3)ncnc21 | 88%
23 | COc1cc2cc(CN(Cc3ccc4c(c3)OCO4)C(=O)NCc3ccccc3)c(=O)[nH]c2cc1OC | 117%
24 | CC(C)c1ccc(NC(=O)C2CCCN(S(=O)(=O)c3cccc4nsnc34)C2)cc1 (stereo not drawn) | 70%

Row | Compound | survival
25 | CCOc1cccc2sc(NC(=O)c3ccc(S(=O)(=O)N4CCCc5ccccc54)cc3)nc12 | 88%
26 | CCCN(C(=O)CCc1nc(-c2ccccc2F)no1)c1ccc(CC)cc1 | -2% (active)
27 | Cc1cc(-c2ccccc2)n2nc(-c3cccc(Br)c3)cc2n1 | 55%
28 | CN(C)c1ccc(C(CNS(=O)(=O)c2ccc(Cl)cc2)N2CCOCC2)cc1 (stereo not drawn) | 10% (active)
29 | Cc1ccc(Nc2c(-c3ccccn3)nc3ccc(Br)cn23)cc1 | 60%
30 | CN(Cc1ccccc1)c1ccc(-c2nc(-c3ccccn3)no2)cc1[N+](=O)[O-] | 67%
31 | COc1ccc(-c2nc(CSCC(=O)N3CCN(c4cc(Cl)ccc4C)CC3)c(C)o2)cc1 | -1% (active)
32 | CCn1c(=O)c2cc(C(=O)NCCCN3CCN(C)CC3)sc2c2ccccc21 | 124%
33 | O=C(Nc1ccc(F)cc1)[C@H](Cc1ccccc1)N1Cc2ccccc2C1=O | 91%
34 | Cc1ccc(Cl)cc1N1CCN(C(=O)c2cc3ccc4cccnc4c3[nH]2)CC1 | 129%
35 | COc1ccc(NC(=O)Cn2c(=O)n(-c3cccc(C)c3)c(=O)c3c2c2cc(C)ccc2n3C)cc1Cl | 86%
36 | CCOC(=O)c1c(NC(C)=O)c2c3c(sc2n1Cc1nc(-c2ccc(Cl)cc2)oc1C)CCCC3 | 81%
37 | Cc1ccc(CSc2nc3ccncc3n2Cc2nc(-c3ccccc3C)oc2C)cc1 | 0% (active)
38 | CC(C)c1cc(C(=O)NC(C)c2ccccc2)no1 (stereo not drawn) | 81%
39 | Cc1c(Cl)ccc2sc(N3CCN(C(=O)CS(=O)(=O)c4ccccc4)CC3)nc12 | 124%
40 | Cc1ccc(NC(=O)C(=O)NCC(c2ccc3c(c2)OCO3)N2CCN(c3ccccc3)CC2)cc1 (stereo not drawn) | 75%
41 | Cc1ccc2nc(/C(C#N)=C/c3ccc(-c4ccc(F)cc4F)o3)[nH]c2c1 | 26%
42 | COc1cccc(CNC(=O)c2ccc3c(c2)N(C)C(=O)C2CCCCN32)c1 (stereo not drawn) | 68%
43 | CCOc1ccccc1N1CC(c2nc3ccccc3n2CCCCOc2ccccc2)CC1=O (stereo not drawn) | 73%
44 | O=C(NCc1cccs1)c1nn(-c2ccccc2Cl)nc1CO | 116%
45 | Cc1cc2c(cc1NS(=O)(=O)c1ccc(Br)cc1)n(C)c(=O)c(=O)n2C | 129%
46 | COc1ccc(S(=O)(=O)c2c(Nc3c(C)cccc3C)sc(C(=O)c3ccc4c(c3)OCO4)c2N)cc1 | 74%
47 | COc1ccc(CNC(=O)c2sc3nc4n(c(=O)c3c2C)CCCCC4)cc1 | 86%
48 | Cc1noc(C)c1S(=O)(=O)NCCc1csc2nc(-c3ccc(Cl)cc3)nn12 | 72%

Row | Compound | survival
49 | CCOC(=O)c1c(S(=O)(=O)N2CCCC(C(=O)N3CCN(c4cc(C)ccc4C)CC3)C2)c(C)n(C)c1C (stereo not drawn) | 72%
50 | CCCCS(=O)(=O)c1oc(-c2ccc(F)cc2)nc1S(=O)(=O)c1ccc(C)cc1 | 33%
51 | Cc1ccc(CNCc2c(C(=O)O)n(Cc3ccccc3C)c3cc(C)ccc23)cc1 | 63%
52 | COc1ccccc1OCc1nc(-c2cccc(C)c2)no1 | 0% (active)
53 | COc1cccc(C(=O)Nc2cc(-c3ccccc3)nn2-c2ccccc2)c1 | 69%
54 | Cc1cccc(N2CCN(C(=O)c3ccc4c(Cl)c5c(nc4c3)CCCC5)CC2)c1C | 88%
55 | O=c1c(NCCc2ccc(Cl)cc2)nccn1-c1ccccc1 | 14% (active)
56 | Cc1ccc(Cn2ccnc2SCC(=O)Nc2nnc(C)s2)cc1 | 65%
57 | Cc1ccc(Cl)cc1-n1c(CCC(=O)O)ccc1-c1cccs1 | 64%
58 | COc1ccc(CNC(=O)CN2C(=O)COc3ccc(S(=O)(=O)Nc4ccccc4)cc32)cc1 | 87%
59 | O=C(c1cc2ccc3cccnc3c2[nH]1)N1CCN(c2cccc(C(F)(F)F)c2)CC1 | -2% (active)
60 | Cc1oc(-c2cccc(Cl)c2)nc1CS(=O)(=O)CC(=O)NCc1ccccc1Cl | 75%
61 | CCc1cccc(NC(=O)CNS(=O)(=O)c2ccc3nc(C)sc3c2)c1 | 72%
62 | CC1Cc2ccccc2N1C(=O)c1cc2n(n1)C(C(F)(F)F)CC(c1ccco1)N2 (stereo not drawn) | 110%
63 | CCc1ccc(NS(=O)(=O)c2ccc(C(=O)N(C)C)s2)cc1 | 64%
64 | Cc1ccc(-c2nc3ccccc3o2)cc1NC(=O)c1cccc2c(Cl)cccc12 | 62%
65 | CCOc1cccc2sc(=NC(=O)c3ccc(S(=O)(=O)N4CCOCC4)cc3)n(C)c12 | 83%
66 | Cc1ccc(C(CC(=O)NCC2(c3ccccc3)CCCC2)c2ccccc2)c(O)c1 (stereo not drawn) | 36%
67 | Cc1ccc(-n2nnc(-c3nc(-c4cccs4)no3)c2N)cc1C | 100%
68 | CCc1ccc(CNCc2c(C(=O)O)n(Cc3cccc(F)c3)c3cc(OC)ccc23)cc1 | 63%
69 | CCCCCN1C(C(=O)c2ccccc2)=C(OC(=O)CC)c2ccccc2S1(=O)=O | -4% (active)
70 | Cc1cc(C)cc(OCC(=O)Nc2c(C(=O)c3ccccc3)oc3ccccc23)c1 | 78%
71 | COc1ccc(NC(=O)c2cc(C)nc3c2c(C)nn3-c2cccc(Cl)c2C)c(OC)c1 | 85%
72 | COC(=O)c1ccc(Cl)cc1NC(=O)N(C)CCc1c(C)nn(C)c1C | 111%

Row | Compound | survival
73 | O=[N+]([O-])c1cc(-c2nc(-c3ccccc3)no2)ccc1NCC1CCCO1 (stereo not drawn) | 86%
74 | Cc1ccc(NC(=O)CN2C(=O)CSc3ccc(S(=O)(=O)N4CCCC4)cc32)c(C)c1 | 98%
75 | Cc1ccccc1NS(=O)(=O)c1ccc2[nH]cc(C(=O)NC3CCCCC3)c(=O)c2c1 | 80%
76 | O=C(NCCCc1ccccc1)c1nn(-c2ccccc2F)nc1CO | 89%
77 | O=C(NCCc1ccccc1)C1COc2ccccc2C1 (stereo not drawn) | 10% (active)
78 | CCN(CCCNC(=O)CN1N=C(c2ccccc2)CCC1=O)c1ccccc1 | -6% (active)
79 | COc1ccc(S(=O)(=O)N2CCN(Cc3ccc4c(c3)OCO4)CC2)cc1OC | 78%
80 | Cc1ccc(N2CCN(C(=O)c3cn(C)c4ccc(S(=O)(=O)N5CCC(C)CC5)cc4c3=O)CC2C)cc1 (stereo not drawn) | 126%
81 | CCOC(=O)c1c(C)n(-c2ccccc2)c2ccc(OC(=O)c3ccccc3)cc12 | 0% (active)
82 | O=C(CC(c1cccs1)N1Cc2ccccc2C1=O)Nc1ccc(Cl)cc1 (stereo not drawn) | 129%
83 | Cc1ccc(OC(=O)c2cc(-c3ccc(Cl)cc3)on2)c(C)c1 | 93%
84 | Cc1ccccc1C(=O)Nc1sc2c(c1C(=O)N1CCCCC1)CCC(C)C2 (stereo not drawn) | 36%
85 | COc1ccc(-c2cc(C)no2)cc1S(=O)(=O)N1CCc2ccccc21 | 76%
86 | Cc1ccc(CNC(=O)c2c(C)oc3ncnc(N4CCOCC4)c23)cc1 | -1% (active)
87 | O=S(=O)(NCCSc1nnnn1-c1ccccc1)c1ccc(F)cc1 | 76%
88 | COc1ccccc1C(=O)NCCn1cc(SCc2ccc(C)cc2)c2ccccc21 | 3% (active)
89 | CCOC(=O)CN(Cc1ccccc1)C(C(=O)NC1CCCCC1)c1ccc(OC)cc1 (stereo not drawn) | 20%
90 | CCOC(=O)c1cnc2ccc(OCC)cc2c1N1CCN(c2cccc(Cl)c2)CC1 | -9% (active)
91 | COc1ccc(-n2ncc3c2ncn2nc(-c4ccc(Cl)cc4Cl)nc32)cc1 | 92%
92 | CCC(Sc1ccc2nnc(CCNS(=O)(=O)c3ccc(OC)cc3)n2n1)C(=O)OC (stereo not drawn) | 84%
93 | CCOCCCn1c(=N)c(S(=O)(=O)c2ccc(C)cc2)cc2c(=O)n3cccc(C)c3nc21 | 77%
